Measured values reported in PubChem BioAssay AID720704 (The Scripps Research Institute Molecular Screening Center, 2013).
In all, about 370,000 compounds went through this assay and about 660 (0.18%) were called active. Many of the other results were omitted from the sample, so actives are more common in it than they were. Unmarked numbers belong to inactive results. Rule as the data show it: active = inhibition above about 11%; inactive = the rest.

target: 1-phosphatidylinositol 4,5-bisphosphate phosphodiesterase beta-3 (Homo sapiens) (UniProt Q01970); experiment: phospholipase C beta3 enzyme inhibition – biochemical, fluorescence, primary screen (AID 720704); details: Purified PLC-beta3, fluorogenic substrate, at 12.2 µM, hits give high values;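 also: 0% = median of compound wells on plate and 100% = full blocker control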
Sequence (Q01970 whole entry, looked up): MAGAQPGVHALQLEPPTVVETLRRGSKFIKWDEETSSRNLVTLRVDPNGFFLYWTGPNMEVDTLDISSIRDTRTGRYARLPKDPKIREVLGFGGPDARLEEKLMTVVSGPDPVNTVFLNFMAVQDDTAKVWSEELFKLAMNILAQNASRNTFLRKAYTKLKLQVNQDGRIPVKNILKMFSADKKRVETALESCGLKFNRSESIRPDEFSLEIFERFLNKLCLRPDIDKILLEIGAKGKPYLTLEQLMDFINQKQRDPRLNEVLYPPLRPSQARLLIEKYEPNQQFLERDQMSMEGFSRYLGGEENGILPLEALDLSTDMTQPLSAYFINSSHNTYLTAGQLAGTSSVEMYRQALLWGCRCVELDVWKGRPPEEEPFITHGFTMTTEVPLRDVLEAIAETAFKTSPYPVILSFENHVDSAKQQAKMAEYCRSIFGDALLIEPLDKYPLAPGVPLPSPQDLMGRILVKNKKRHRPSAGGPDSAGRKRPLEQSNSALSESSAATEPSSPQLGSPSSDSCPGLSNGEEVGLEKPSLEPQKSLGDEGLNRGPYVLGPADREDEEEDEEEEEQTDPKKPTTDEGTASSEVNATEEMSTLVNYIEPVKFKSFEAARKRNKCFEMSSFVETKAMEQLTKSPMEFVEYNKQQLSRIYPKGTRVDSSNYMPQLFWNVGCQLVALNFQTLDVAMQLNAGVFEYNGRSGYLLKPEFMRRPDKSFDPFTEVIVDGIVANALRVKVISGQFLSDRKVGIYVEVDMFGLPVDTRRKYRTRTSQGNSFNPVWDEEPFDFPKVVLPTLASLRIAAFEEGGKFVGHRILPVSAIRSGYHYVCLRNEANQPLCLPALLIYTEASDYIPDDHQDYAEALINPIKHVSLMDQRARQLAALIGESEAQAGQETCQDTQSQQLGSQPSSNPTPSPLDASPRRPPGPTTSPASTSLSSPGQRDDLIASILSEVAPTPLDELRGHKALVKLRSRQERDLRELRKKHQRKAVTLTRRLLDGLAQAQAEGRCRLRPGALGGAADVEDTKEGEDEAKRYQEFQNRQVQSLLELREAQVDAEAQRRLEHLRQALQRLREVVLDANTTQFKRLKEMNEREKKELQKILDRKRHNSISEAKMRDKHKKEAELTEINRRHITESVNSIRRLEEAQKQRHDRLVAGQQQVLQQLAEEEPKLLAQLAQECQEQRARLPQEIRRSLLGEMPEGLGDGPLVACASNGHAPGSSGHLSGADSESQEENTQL

In order of falling inhibition:
1. O=C(COc1ccc(S(=O)(=O)N2CCCC2)cc1[N+](=O)[O-])N1CCCCC1  6.09%
2. O=S(=O)(NCCSc1ccccn1)c1ccc(Cl)cc1  4.09%
3. Cc1cccc(C(=O)Nc2ccccc2C(=O)NCc2cccnc2)c1  2.86%
4. CN(C(=O)c1cccc(NC(=O)Cc2ccc([N+](=O)[O-])cc2)c1)C1CCC1  1.28%
5. CN(C(=O)c1cccc(NC(=O)Cc2cccc(NC(=O)C3CCCN(C(=O)C4CC4)C3)c2)c1)C1CCC1 (stereo not drawn)  1.11%
6. CC1=CC(=O)C=CC1(C)C(Cl)(Cl)Cl (stereo not drawn)  0.48%
7. O=C(CNC(=O)c1ccccc1)OC(C(=O)Nc1cc([N+](=O)[O-])ccc1F)c1ccccc1 (stereo not drawn)  -0.41%
8. Cc1ccc(S(=O)(=O)N2CCC(C(=O)OCC(=O)N(C)c3ccccc3)CC2)cc1C  -0.47%
9. CCOC(=O)[C@H]1CCC[C@@H](NS(=O)(=O)c2ccc(NC(C)=O)cc2)C1  -1.08%
10. Cc1c(C(=O)N2CC(C)OC(C)C2)sc2nc(-c3ccccc3)cn12 (stereo not drawn)  -2.9%
11. Cc1ccc(S(=O)(=O)N(CC(O)CN2CCCCC2)c2cccc([N+](=O)[O-])c2)cc1 (stereo not drawn)  -3.53%
12. O=C(NC1CCCCN(Cc2ccc(Cl)cc2)C1=O)c1ccc(Br)cc1 (stereo not drawn)  -4.01%
13. CCCOc1cccc(C(=O)NCCCNC(=O)c2cccnc2)c1  -4.69%
14. COc1ccc([N+](=O)[O-])cc1N(CC(O)CN(CC(C)C)CC(C)C)S(=O)(=O)c1ccc(C)cc1 (stereo not drawn)  -4.79%
15. O=C(c1ccc(F)cc1)N1CCCC(C(=O)N2CCCCC2)C1 (stereo not drawn)  -6.9%
16. O=S1(=O)C[C@@H](N2CCN(CCO)CC2)[C@H](COCc2ccccc2)N1  -7.43%
17. CCn1cc(C(=O)NCCC(=O)NCCO)c(=O)c2cc3c(cc21)OCO3  -11.8%
18. Cc1cccc(OCc2nnc(SCc3nc4cc(C(F)(F)F)ccc4c(=O)[nH]3)o2)c1  -14.6%

COc1ccc([N+](=O)[O-])cc1N(CC(O)Cn1nnc2ccccc21)S(=O)(=O)c1ccc(C)cc1 (stereo not drawn) was tested, and the inhibition was 11.5% (active).
In the case of CCOc1ccccc1NC(=O)c1cccnc1, the inhibition is reported as 12.6% (active).
In the case of COc1ccc(S(=O)(=O)N2CCC(C(=O)OCC(=O)c3ccccc3)CC2)cc1[N+](=O)[O-], the inhibition is reported as 10.8% (active).
CN(C(=O)c1cccc(NC(=O)Cc2cccc([N+](=O)[O-])c2)c1)C1CCCCC1 was tested, and the inhibition was 11.2% (active).
For CCOc1c(Br)cc(/C=C2\C(=O)N(CCC#N)N=C2C)cc1OC, the inhibition was 13.5% (active).
